# Source: PubChem
# An excerpt weighted towards active compounds, which were near 3.5% of everything screened.
# TEAD-YAP inh: TEAD-YAP interaction inhibition, primary screen, TEAD-YAP interaction inhibitor project, luminescence, HEK-TIYL cells. TEAD-Gal4/YAP UAS-luciferase luminescence. inhibition, % at 9.12 µM. actives 1.4% (n = 640,000). AID 1259422, 2018; in the data active means inhibition above about 32%;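 further: 0% = median of test compound wells and 100% = reference inhibitor wells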
# GPR151 ag: activators of human GPR151, primary screen, cell-based, PathHunter beta-arrestin, luminescence; G-protein coupled receptor 151 (Homo sapiens), Q8TDV0; PathHunter beta-arrestin GPR151 cells; activation, % at 11.2 µM; actives 1% (n = 650,000); in the data active means activation above about 4.9%;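 further: 0% = median of compound wells and 100% = cells with positive control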
# FBW7 activator: FBW7 E3 ligase activators, primary screen, biochemical, AlphaScreen, human; actives 0.13% (n = 650,000); normalized activity (activation), % at 26.1 µM; AlphaScreen FBW7–phospho-cyclin E peptide binding, activator screen; F-box/WD repeat-containing protein 7 (Homo sapiens), Q969H0; in the data active means normalized activity above about 1.9%;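 further: purified mutant Fbw7 with reduced substrate affinity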
# Target sequence (Q969H0 whole entry, looked up): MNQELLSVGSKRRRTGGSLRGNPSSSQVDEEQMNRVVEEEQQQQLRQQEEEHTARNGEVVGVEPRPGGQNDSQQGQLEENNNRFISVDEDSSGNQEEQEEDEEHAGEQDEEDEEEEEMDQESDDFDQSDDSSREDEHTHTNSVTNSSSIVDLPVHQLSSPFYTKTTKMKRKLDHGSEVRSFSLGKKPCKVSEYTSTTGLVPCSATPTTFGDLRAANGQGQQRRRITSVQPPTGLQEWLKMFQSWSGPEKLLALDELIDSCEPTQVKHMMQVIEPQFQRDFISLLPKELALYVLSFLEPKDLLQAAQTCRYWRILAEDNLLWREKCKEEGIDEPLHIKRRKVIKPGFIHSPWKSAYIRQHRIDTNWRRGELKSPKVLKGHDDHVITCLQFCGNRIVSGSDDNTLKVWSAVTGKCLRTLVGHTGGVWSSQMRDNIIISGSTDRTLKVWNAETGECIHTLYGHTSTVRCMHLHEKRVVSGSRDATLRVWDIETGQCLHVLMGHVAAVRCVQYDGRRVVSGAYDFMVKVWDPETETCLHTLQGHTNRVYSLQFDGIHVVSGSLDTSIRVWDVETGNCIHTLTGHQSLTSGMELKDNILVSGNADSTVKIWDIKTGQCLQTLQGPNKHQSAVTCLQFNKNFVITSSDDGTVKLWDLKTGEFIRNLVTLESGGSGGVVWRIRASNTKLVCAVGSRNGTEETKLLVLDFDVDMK
# MITF inh: MITF inhibitors, primary screen, biochemical, AlphaScreen, human; Microphthalmia-associated transcription factor (Homo sapiens), O75030; AlphaScreen MITF homodimerization, bead proximity signal; inhibition, % at 2.6 µM; actives 0.91% (n = 650,000); AID 1259374, 2018; in the data active means inhibition above about 50%;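 further: 0% = vehicle wells with protein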
# * hit, by the source's call; / = no result given.
SMILES,TEAD-YAP inh,GPR151 ag,FBW7 activator,MITF inh
COc1ccc(C(=O)C(C)OC(=O)c2cc(=O)[nH]c3ccccc23)cc1 (stereo unspecified),4,0,0,2
CCC[n+]1cccc2ccc3cccnc3c21,54*,-1,0,11
CCOC(=O)c1ccc(Cn2c3ccc(F)cc3c3nc4cc(F)ccc4nc32)o1,0,-1,0,-3
CCOc1ccc(CCNC(=O)c2cc([N+](=O)[O-])ccc2Cl)cc1OCC,39*,0,1,16
Cn1nc(CC(=O)Nc2ccc3c(c2)OCCO3)c2ccccc2c1=O,50*,-1,0,-6
Cc1cccc(NC(=O)c2sc3nc(C)cc(C(F)(F)F)c3c2N)n1,48*,1,0,9
O=C(CCC1CCCN(C(=O)CC2CCCCC2)C1)N1CCN(c2ccccn2)CC1 (stereo unspecified),2,0,0,2
O=C(Cc1c[nH]c2ccccc12)Nc1nnc(C2CC2)s1,34*,-1,0,-1
COc1ccc(NC(=O)N(C)c2cccc(Cl)c2)cc1,-6,2,0,-8
O=C(N/N=C/c1ccc(O)cc1)c1ccc(Br)o1,-23,-5,0,16
COc1ccccc1OCC(=O)NCC(c1ccsc1)N1CCCC1 (stereo unspecified),2,2,0,10
O=C(NCCOc1ccccc1)c1csc(Nc2ccc(N3CCOCC3)cc2)n1,39*,3,0,-127
CC(C)(C)c1ccc(C(=O)Nc2ccc(C(=O)Nc3cccc4ccccc34)cc2)cc1,5,2,0,1
CCc1nc(NCCCCCO)c2nnn(Cc3ccccc3)c2n1,0,0,0,7
COCCCNC(=O)c1cnn(-c2nccc(-c3ccc(OC)c(F)c3)n2)c1C1CC1,48*,-1,0,13
CC(=O)NC(c1cccs1)c1cc([N+](=O)[O-])c2cccnc2c1O (stereo unspecified),-14,0,0,79*
COc1ccc(-c2cc(NCCc3ccc(O)cc3)nc(N)n2)cc1,-44,-1,0,7
COC(=O)c1c(C)oc2c1cc(NS(=O)(=O)c1ccc(OC)cc1)c1ccccc12,51*,-1,0,2
O=C(Nc1nnc(-c2ccccc2)o1)C1CCCCN1S(=O)(=O)c1ccccc1 (stereo unspecified),7,-1,0,-3
O=C1COc2cc(S(=O)(=O)Nc3cc(C(F)(F)F)cc(C(F)(F)F)c3)ccc2N1,5,0,7.8*,-13
Cn1c(C(=O)O)c(CC(=O)NCCC2=CCCCC2)c2ccccc21,-1,3,0,14
COc1ccc(CNc2ccnc3c(-c4ccccc4OC)cnn23)cc1,-11,-1,0,13
CCOc1ccccc1N1CCN(Cc2cc(OC)c(OC)c(OC)c2)CC1,41*,-1,1,35
O=C(NCCn1ccc2ccccc21)c1ccc(-n2cc(NC(=O)c3ccoc3)cn2)cc1,-8,0,0,8
O=C(CCC1(Cc2ccc(F)cc2)CCC(=O)N1)NCc1c(F)cccc1F (stereo unspecified),36*,1,0,-10
SMILES,TEAD-YAP inh,GPR151 ag,FBW7 activator,MITF inh
COc1ccc(-n2nc3c(c2NC(=O)C(C)Oc2ccccc2)CSC3)cc1 (stereo unspecified),-4,3,0,-2
CCOC(=O)c1c(C)[nH]c(C(=O)N/N=C\c2ccccc2O)c1C,35*,0,0,-1
CCCc1ccc(C(=O)Nc2nc3ccccc3s2)cc1,38*,-3,0,3
c1ccc(OCCNc2nc(NCc3cccnc3)nc3c2ncn3-c2ccsc2)cc1,14,1,0,6
CCN1C(=O)/C(=C\C(C)=C\c2ccco2)SC1=S,-6,0,0,18
N#C/C(=C\c1ccc(OCc2ccccc2F)cc1)c1nn(CCO)c(N)c1C#N,2,-1,0,4
O=C(NCc1cccs1)N1CCN(S(=O)(=O)C2CC2)CC1,3,0,1,10
Cn1cc(-c2cccc3cnc(NC4CCN(C(=O)N5CCCC5)C4)nc23)cn1 (stereo unspecified),39*,-1,0,0
Cc1cc(C(=O)N2CCC(Oc3ccc(C(=O)NCCc4ccccc4)cc3)CC2)no1,9,0,0,2
Oc1ccc(CCNc2nc(N3CCN(c4ccccn4)CC3)nc3c2ncn3-c2ccsc2)cc1,53*,3,0,11
NC(=O)COC(=O)c1cc(Cl)cc(Cl)c1N,0,-1,0,-1
O=C(Nc1c(Cl)cc([N+](=O)[O-])cc1Cl)c1cc(Cl)ccc1O,67*,5,0,0
COc1ccccc1N1CCN(C(=O)CN2CC=C[C@@H]2C(=O)NCCc2ccccc2)CC1,42*,0,0,-22
COCCNc1ccc2ncc(-c3cccc(C(C)=O)c3)n2n1,7,3,0,-5
Cc1cc(C(=O)N/N=C/c2cc([N+](=O)[O-])ccc2O)n[nH]1,9,1,-1,59*
Cc1cc(NC(=O)/C(=C/c2cccc([N+](=O)[O-])c2)NC(=O)c2cccs2)ccc1Br,2,1,0,-11
COCCN(Cc1ccsc1)C(=O)NC(c1ccccc1)c1ccccc1,8,2,0,2
Cc1ncn(-c2ccc(Nc3nccc(-c4cccc(S(C)(=O)=O)c4)n3)cc2)n1,47*,0,0,-6
COc1ccccc1NC(=O)c1c(NC(=O)c2ccccc2)sc2c1CCC(C(C)(C)C)C2 (stereo unspecified),8,4,0,2
CC(C)N(CCNc1nc(N2CCOCC2)nc2c1ncn2-c1ccsc1)C(C)C,55*,0,0,2
CCc1ccc(CN2CCc3nnc(C(NS(C)(=O)=O)C(C)C)n3CC2)o1 (stereo unspecified),-1,-1,0,11
CCc1c(C(=O)c2ccccc2)oc2ccc3c(C)cc(=O)oc3c12,41*,0,0,-6
CCCNC(=O)c1cccc(Nc2ccnn2C)n1,5,0,0,27
COc1ccc2oc(=O)c(-c3csc(Nc4ccccc4OC)n3)cc2c1,48*,1,0,-5
COc1ccc(C(=O)Nc2ncc(Cc3ccc(C)cc3)s2)cc1OC,39*,-1,1,10
CN(C)c1ccc(NC(=S)c2ccccn2)cc1,93*,-9,-1,33
COc1ccc(/C=C2\N=C(c3ccc(F)cc3)OC2=O)c(OC)c1,0,0,0,-1
CCOc1ccccc1C1C(C(=O)OC)=C(C)Nc2nnnn21 (stereo unspecified),3,-1,0,-10
COc1ccc(Br)cc1/C=N/N=C(N)N,42*,-2,0,3
COc1ccc(Cc2cnc(NC(=O)COc3ccccc3Cl)s2)cc1,58*,1,0,-14
